In PubChem BioAssay (EPA / NIEHS):
Inconclusive results are not listed. Calls of active or inactive are those of the source. The calls were made as follows: active = hit-call score of the fitted dose curve at least 0.9, where 1 is the maximum; inconclusive = response in the unintended direction; inactive = score below 0.9.

What follows are compounds tested against Cellular tumor antigen p53 (Homo sapiens) (UniProt P04637) (assay: TOX21_p53_BLA_p4_ratio: Tox21 HCT-116 p53 Agonism Beta-lactamase Assay, Ratio, Phase 4 (AID 2283601)).
Excerpt: TOX21_p53_BLA_p4 is a cell-based, single-readout assay that uses HCT116, a human intestinal cell line, […] in a 1536-well plate.TOX21_p53_BLA_p4_ratio is an assay readout measuring reporter gene via receptor activity and designed using inducible reporter (beta lactamase induction) detected with GAL4 b-lactamase reporter gene. The signal is derived from the ratio of cleaved (ch2) to uncleaved (ch1)reporter gene substrate used as the measure of target activity.Data from the assay component TOX21_p53_BLA_p4_ratio was analyzed into 1 assay endpoint. This assay endpoint, TOX21_p53_BLA_p4_ratio, was analyzed in the positive analysis fitting direction relative to DMSO as the negative control and baseline of activity. Using a type of inducible reporter, gain-of-signal activity can be used to understand changes in the reporter gene as they relate to the gene TP53. Furthermore, this assay endpoint can be referred to as a primary readout, because this assay has produced multiple assay endpoints where this ratio serves a reporter gene function to understand target activity. To generalize the intended target to other relatable targets, this assay endpoint is annotated to the DNA binding intended target family, where the subfamily is tumor suppressor.
Thawing Method: Place 14 mL of pre-warmed thaw medium into a 15 mL of conical tub. Remove the vial of cells to be thawed from liquid nitrogen and thaw rapidly by placing at 37C in a water bath with gentle agitation for 1-2 minutes. Decontaminate the vial by wiping with 70% ethanol before opening in a biological safety cabinet. Transfer the vial contents drop-wise into 14 mL of thaw medium in a sterile 15-mL conical tub. Centrifuge cells at 900 rpm for 4 minutes and resuspend in thaw medium. Transfer contents to the T75 tissue culture flask containing Thaw Medium and place flask in a humidified 37C/5% CO2 incubator. Switch to growth medium at first passage.Propagation Method: Aspirate medium, rinse once in DPBS, add 0.25% Trypsin/EDTA and swirl to coat the cell evenly. Add an equal volume of Growth Medium to inactivate Trypsin after 2-3 minutes incubation at 37C. Centrifuge cells at 900 rpm for 4 minutes and resuspend in growth medium. Cell should be passage or fed at least twice a week.Assay Protocol: Harvest cells from culture in growth medium and resuspend in assay medium. 2.2 Dispense 4000 cells/5 uL/well into 1536-well black/clear bottom plates using a Multidrop dispenser. After the cells were incubated at 37C for 5 hours, 23 nL of compounds dissolved in DMSO were transferred to the assay plate by a PinTool resulting in a 217-fold dilution. Incubate the plates for 16 hours at 37C, 5% CO2. Add 1 uL of 6X LiveBLAzer FRET B/G (CCF4-AM) Substrate Mixture to each well using a BioRAPTR dispenser and incubate the plates at room temperature for 2 hours. Measure fluorescence intensity at 460 and 530 nm emission and 405 nm excitation by an Envision detector. Data is expressed as the ratio of 460nm/530nm emissions. Add 4 uL of Cell-titer Glo to each well using BioRAPTR and incubate the plates at room temperature for 2 hours. Measure fluorescence intensity by a VewLux plate reader.

Chain of Cellular tumor antigen p53 (Homo sapiens) (P04637 whole entry, looked up, the tested form may be a part): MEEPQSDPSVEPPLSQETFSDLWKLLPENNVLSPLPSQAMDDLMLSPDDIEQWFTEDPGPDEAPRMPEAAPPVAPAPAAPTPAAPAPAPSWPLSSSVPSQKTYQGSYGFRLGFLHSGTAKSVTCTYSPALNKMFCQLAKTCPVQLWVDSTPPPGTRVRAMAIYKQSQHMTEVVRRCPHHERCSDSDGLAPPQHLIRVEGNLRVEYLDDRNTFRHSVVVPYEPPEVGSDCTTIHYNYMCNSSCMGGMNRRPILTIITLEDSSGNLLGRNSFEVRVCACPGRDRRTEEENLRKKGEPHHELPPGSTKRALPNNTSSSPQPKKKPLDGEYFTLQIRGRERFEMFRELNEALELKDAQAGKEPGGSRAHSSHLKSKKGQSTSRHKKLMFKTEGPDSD

Row | SMILES | outcome | AC50
1 | Cc1cc(Cl)ccc1N=CN(C)C | inactive | 
2 | Oc1cccc(Cl)c1Cl | inactive | 
3 | N#CCCl | inactive | 
4 | C=C[C@H]1CN2CC[C@H]1C[C@@H]2[C@@H](O)c1ccnc2ccccc12 | inactive | 
5 | CCN(Cc1ccc(Cl)nc1)/C(=C/[N+](=O)[O-])NC | inactive | 
6 | CC(=O)O[C@H]1CC[C@@]2(C)C(=CC[C@@H]3[C@@H]2CC[C@]2(C)C(=O)CC[C@@H]32)C1 | inactive | 
7 | CNC(=O)OCC[N+](C)(C)C | inactive | 
8 | COc1ccc(CN2CCNCC2)c(OC)c1OC | inactive | 
9 | N#CCNCC#N | inactive | 
10 | CCCC[n+]1cccc(C)c1 | inactive | 
11 | CCCC(C)(COC(N)=O)COC(=O)NC1CC1 (stereo not given) | inactive | 
12 | SCc1ccccc1 | inactive | 
13 | CC(C)[C@@H](C(=O)O[C@@H](C#N)c1cccc(Oc2ccccc2)c1)c1ccc(Cl)cc1 | inactive | 
14 | CC(=O)[O][Sn]([c]1ccccc1)([c]1ccccc1)[c]1ccccc1 |  | 8.98 µM (active)
15 | CC(C)(Cl)Cl | inactive | 
16 | CCCCN(N=O)C(=N)N[N+](=O)[O-] |  | 40.7 µM (active)
17 | CCCC(=O)OC(C(Cl)(Cl)Cl)P(=O)(OC)OC (stereo not given) | inactive | 
18 | CCC1(CC)C(=O)C=CNC1=O | inactive | 
19 | Fc1ccc(C(OCCN2CCN(CCCc3ccccc3)CC2)c2ccc(F)cc2)cc1 |  | 39 µM (active)
20 | C=CC(C)=O | inactive | 

Row | SMILES | outcome | AC50
21 | Nc1ccncc1 | inactive | 
22 | COP(=O)(OC)OC(=CCl)c1cc(Cl)c(Cl)cc1Cl | inactive | 
23 | CCOC(=O)N(C)C(=O)CSP(=S)(OCC)OCC | inactive | 
24 | O=C(Cl)/C=C/C(=O)Cl | inactive | 
25 | NCC(O)c1cccc(O)c1 (stereo not given) | inactive | 
26 | C=CCN1C[C@H](C)N([C@H](c2ccc(C(=O)N(CC)CC)cc2)c2cccc(OC)c2)C[C@H]1C | inactive | 
27 | Oc1c(Br)c(Br)c(Br)c(Br)c1Br | inactive | 
28 | ClC=CCl | inactive | 
29 | c1ccc2c(c1)OCC(C1=NCCN1)O2 (stereo not given) | inactive | 
30 | CC=Cc1ccc2c(c1)OCO2 | inactive | 
31 | Cc1ccccc1CCl | inactive | 
32 | N[C@@H](Cc1ccc(Oc2cc(I)c(O)c(I)c2)c(I)c1)C(=O)O | inactive | 
33 | O=[N+]([O-])C(Br)Br | inactive | 
34 | CCCCC1C(=O)NC(=O)N(C2CCCCC2)C1=O (stereo not given) | inactive | 
35 | CNC(=O)Oc1ccccc1C(=O)Nc1ccccc1 | inactive | 
36 | O=S(=O)(c1ccccc1)c1ccccc1 | inactive | 
37 | CC(=O)O[C@H]1C[C@H](O[C@H]2[C@@H](O)C[C@H](O[C@H]3[C@@H](O)C[C@H](O[C@H]4CC[C@@]5(C)[C@H](CC[C@@H]6[C@@H]5C[C@@H](O)[C@]5(C)[C@@H](C7=CC(=O)OC7)CC[C@]65O)C4)O[C@@H]3C)O[C@@H]2C)O[C@H](C)[C@H]1O[C@@H]1O[C@H](CO)[C@@H](O)[C@H](O)[C@H]1O | inactive | 
38 | CCCCN=C=O | inactive | 
39 | Cc1nc(N)nc(N)n1 | inactive | 
40 | O=[N+]([O-])/C=C/c1ccccc1 | inactive | 
